# Reference: the OligoGym collection
# Target: TELO2
# Experiment: pooled miR-30 sensor sort-seq; sequence = guide strand
# Conditions: shRNA
row,Sequence,sensor-assay potency score (higher = more potent)
1,TAGTTGAGGGCATAGAACTGTG,-0.752
2,AAACTCATCATCGCTGTCCAGG,-1.32
3,TTGCCCAGCAGCGTCTCCCGGA,-1.12

# Target: TFAP4
# Experiment: as above
# Conditions: shRNA
row,Sequence,sensor-assay potency score (higher = more potent)
1,TTCACGATGACAGCTCGCCGCT,-1.34
2,TTGCTGTTGGCGATCTCCCGCC,-0.484
3,TTGAGGGACTGGAATCCCGCGT,-0.113
4,TTCGTCCTTGTCCTCTGCCCGC,-1.28
5,AATCACCTTGAGCTTTTCCGGG,-1.02
6,TGCTGAGCTTCTCTCCGTCTGT,-0.432
7,TACATGTGGGCCTCCAGCGAGC,-1.01
8,TTCTCTCCGTCTGTGTGGGGGA,-0.652
9,TTGGCAAGGCTACAGAGCCCTC,-1.54
10,ATCACCTTGAGCTTTTCCGGGT,-0.563
11,TCGTCCTCCCAGATGTCCGGGG,-0.989
12,TTCCCGCTCCAGCTTCTCCTGG,-1.47

# Target: TFEB
# Experiment: as above
# Conditions: shRNA
row,Sequence,sensor-assay potency score (higher = more potent)
1,TCTCCTTTCAATTAAGTTGTGA,-0.161
2,TTGATGTTGAACCTTCGTCTCC,-0.765
3,TTGTTGGTCATCTCCAGGCGGC,-1.28
4,TTCGCTAGGCAGCTCCTGCTTC,-0.419
5,ATCTGTGAGCTCTCGCTTCTGG,-0.356
6,TCATTGATGTTGAACCTTCGTC,-0.00793
7,AAGGACATCGTCCAGACGCATA,-1.55
8,TTGCAGGTCCTTCTGCATCCTC,-1.28
9,TACACATTCAGGTGGCTGCTGG,-0.605
10,TAGCAGTGAGTCGTCCAGGAGC,-1.35
11,TAGCGTGTTGGGCATCTGCATT,-1.17

# Target: TFPI2
# Experiment: as above
# Conditions: shRNA
row,Sequence,sensor-assay potency score (higher = more potent)
1,TGTCGTAGTAGTAACGGAGAAG,-1.18
2,TATAGGTGAAAGCATCACAGGT,-0.811
3,TTAGATTAAAGAAATACTTTTC,-0.873
4,TAGGTGAAAGCATCACAGGTTC,-0.157
5,TTGTATTAATAAAAACTGGTGA,-0.407
6,TACAAGTAGCTTCATCTGGAAA,-1.17
7,TCTCACAAACAGTTGAACCATA,-1.02
8,TTATTCTTCAGATACAACCATA,-1.04
9,TCATCTTTTGGACTGTAGCAAA,-1.13
10,TTGGATTAAAATAATAGCGAGT,-0.659
11,TTTATATCTTATGCATTGCAAG,-1.47
12,TACCTGTCGTAGTAGTAACGGA,-0.941
